MITF primary = human MITF inhibition, primary screen; AlphaScreen MITF homodimerization, bead proximity signal; AID 1259374; inhibition, % at 2.6 µM; 0.91% of 650,000 active; in the data active means inhibition above about 50%;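 further: 0% = vehicle wells with protein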
FBW7 act = human FBW7 E3 ligase activation, primary screen; Q969H0; AlphaScreen FBW7–phospho-cyclin E peptide binding, activator screen; normalized activity (activation), % at 26.1 µM; 0.13% of 650,000 active; in the data active means normalized activity above about 1.9%;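 further: purified mutant Fbw7 with reduced substrate affinity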
TEAD-YAP block = TEAD-YAP interaction inhibition. HEK-TIYL cells, TEAD-Gal4/YAP UAS-luciferase luminescence. inhibition, % at 9.12 µM. 1.4% of 640,000 active. AID 1259422; in the data active means inhibition above about 32%;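 further: 0% = median of test compound wells and 100% = reference inhibitor wells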
GPR151 ag = human GPR151 activation; Q8TDV0; activation, % at 11.2 µM; 1% of 650,000 active; PathHunter beta-arrestin GPR151 cells, luminescence; in the data active means activation above about 4.9%;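 further: 0% = median of compound wells and 100% = cells with positive control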
Target sequence (Q8TDV0 whole entry, looked up): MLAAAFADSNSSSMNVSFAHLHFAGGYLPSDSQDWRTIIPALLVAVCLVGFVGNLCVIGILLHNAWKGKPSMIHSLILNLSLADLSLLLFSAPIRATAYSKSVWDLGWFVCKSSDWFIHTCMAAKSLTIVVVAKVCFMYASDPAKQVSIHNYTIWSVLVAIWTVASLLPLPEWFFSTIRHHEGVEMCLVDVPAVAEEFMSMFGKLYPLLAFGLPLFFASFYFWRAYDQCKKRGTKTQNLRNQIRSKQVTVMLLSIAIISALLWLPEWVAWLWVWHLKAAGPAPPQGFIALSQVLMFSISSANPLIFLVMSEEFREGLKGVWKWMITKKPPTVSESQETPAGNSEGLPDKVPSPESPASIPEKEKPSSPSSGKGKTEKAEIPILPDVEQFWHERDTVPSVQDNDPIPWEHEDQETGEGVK
The depositor's hits bear a star; . = no result given; ! = not confirmed by another sample. Rows were chosen to be rich in hits. Some 3.5% of all compounds tested hit in one or more screens of this group.

SMILES	MITF primary	FBW7 act	TEAD-YAP block	GPR151 ag
Cc1ccc(-c2ncn(-c3ccc(Nc4nccc(-c5ccc(S(C)(=O)=O)c(N6CCCC(O)C6)c5)n4)cc3)n2)cn1 (centres undefined)	12	0	38*	1
Cc1cc(C(=O)NN=C2C3CC4CC(C3)CC2C4)c2ccccc2n1	0	0	47*	-1
Oc1ccc(/C=N/NC(=S)Nc2cccnc2)c(O)c1	119*	-1	4	0
c1ccc(-n2cc(CN3CCc4nnc(C5CCCO5)n4CC3)cn2)cc1 (centres undefined)	-3	0	-16	1
COc1ccc(CCNc2nc(Nc3ccc(N4CCOCC4)cc3)ncc2C)cc1	20	0	64*	3
Cn1c(C(=O)N2CCCCCC2)cc2c(=O)[nH]c3ccccc3c21	-2	0	-1	1
COc1ccc(C(=O)N2CCN(Cc3ccc(OC)c(OC)c3)CC2)cc1	25	0	-6	-2
COc1ccc(-c2cn3c(C(=O)N4CCN(c5ccccc5OC)CC4)csc3n2)cc1	2	0	-8	0
COc1ccccc1CNc1nc(C)nc2sc(C)cc12	1	0	48*	2
c1ccc(Nc2nc(NCCN3CCOCC3)c3ncn(-c4ccsc4)c3n2)cc1	-1	0	55*	1
CN1CCN(C2=CC(=[N+]3CCCC3)CC(C)(C)C2)CC1	10	0	-5	1
CC(C)CC1c2[nH]c3ccccc3c2CCN1C(=O)Cn1cncn1 (centres undefined)	-2	0	-6	-1
CCC(C)OC(=O)C1=C(C)NC2=C(C(=O)CC(c3ccc(Cl)cc3)C2)C1c1cccc(Cl)c1 (centres undefined)	11	1.9*	6	1
Nc1ccn([C@@H]2O[C@H](CO)[C@@H](O)C2O)c(=O)n1 (some centres undefined)	-15	0	-30	-2
Cc1nc2c(C(=O)Nc3ccc(N4CCOCC4)cc3)snc2c(=O)[nH]1	-4	0	33*	-1
COC(=O)c1nn(-c2ccc(-c3ccccc3)cc2)cc1O	15	0	81*	-6
COc1ccccc1C(=O)NCc1nnc(SCC(=O)N2N=C(c3cccs3)CC2c2ccc(F)cc2)n1-c1cc(C)ccc1C (centres undefined)	10	0	0	-1
NC(=O)c1oc2ccccc2c1NC(=O)c1ccc(Cl)cc1	6	0	4	0
CC1=C(C(=O)Nc2ccccc2F)C(c2ccc(N(C)C)cc2)NC(=O)N1 (centres undefined)	8	0	-3	0
CCOC(=O)c1cc2sc(Br)cc2n1CC(=O)N(C)C	-12	0	34*	1
COc1ccc(-c2coc3cc(O)cc(O)c3c2=O)cc1	-5	0	37*!	0
CCN1/C(=C/c2ccc3cc(OC)ccc3[n+]2CC)Sc2ccc(OC)cc21	30	-1	87*	4
CC(C)=N/N=C1/SC(CC(=O)O)C(=O)N1c1ccccc1 (centres undefined)	-2	0	8	0
O=C(Nc1ccc(N2CCCCC2)cc1)c1ccc(Br)o1	25	0	49*	-8
COc1cc(C)c(/C=C2/NC(=O)NC2=O)cc1C(C)C	-4	0	44*	2
SMILES	MITF primary	FBW7 act	TEAD-YAP block	GPR151 ag
CC(C)(C)OC(=O)N1CCC(NC(=O)c2cccc(-n3cc(NC(=O)Nc4ccccc4Cl)cn3)c2)CC1	0	0	9	3
Cn1c2ccccc2c(=O)c2c(=O)n(Cc3ccccc3)c(-c3ccco3)nc21	-2	0	4	0
CCCCC/C=C\C\C=C/C=C/C=C/[C@@H](SCC(NC(=O)CCC(N)C(=O)O)C(=O)O)[C@@H](O)CCCC(=O)O (some centres undefined)	-13	.	.	-3
Cc1ccccc1-c1nc2c(=O)n(C)c(=O)nc-2n(C)n1	3	0	91*	-2
COc1cccc(C(=O)Nc2nc(-c3ccc(OC)c(OC)c3)cs2)c1	3	0	-9	-1
CN1CCN(c2ncn(-c3ccc(Nc4nccc(-c5cc(F)cc(N6CCC(O)CC6)c5)n4)cc3)n2)CC1	2	0	67*	-1
C/C(N)=C(/C#N)C(=O)COC(=O)c1cccc(S(=O)(=O)N2CCc3ccccc3C2)c1	-13	0	18	3
CC(=O)Nc1ccc(Nc2nc(N3CCC(N4CCOCC4)CC3)nc3c2ncn3-c2ccsc2)cc1	-8	0	46*	-1
c1ccc(NNc2nc3ccccc3s2)cc1	10	0	36*	-1
Clc1ccc(-c2cn3c(n2)sc2ccccc23)cc1	-18	2.7*	31	-2
COc1cccc(/C=N/NC(=O)c2nonc2N)c1	-10	0	-11	-2
CCOC(=O)C1=[N+]([O-])OC(C(=O)OCC)C1CC(C)=O (centres undefined)	48	0	-4	-1
Cc1ccc2c(C)nc(N3CCCC(NCC4COc5ccccc5O4)CC3)nc2c1 (centres undefined)	5	1.9*	-18	0
CN(C)c1ccc(Nc2nc(-c3cccs3)cs2)cc1	14	0	70*	-2
Cc1cccc(Nc2nc(-c3ccc([N+](=O)[O-])cc3)nc3ccccc23)c1C	-15	0	-4	-2
Oc1ccc(Nc2nc3nonc3nc2Nc2cccc(Br)c2)cc1	12	0	45*	4
c1csc(-c2cn3ccc4ccccc4c3n2)c1	4	2.5*	-31	-6
Cc1ccc(-c2cn3ccccc3n2)cc1	14	0	53*	-9
O=C(CSCc1ccccc1)N1CCCc2ccccc21	-6	-1	-6	1
O=C(CC(NCc1ccccn1)C(=O)O)Nc1cccc([N+](=O)[O-])c1 (centres undefined)	43	0	-3	-1
CC1(C)CC2CC(C)(CN2c2ccc(N3C(=O)CCCC3=O)cc2[N+](=O)[O-])C1 (centres undefined)	11	0	-8	-2
CCOc1ccc(/C=C(/C#N)C(=O)Nc2ccc(O)cc2)cc1OC	-5	0	-3	0
CN(C)c1nnc(-c2ccccc2N)o1	17	0	-13	-1
Cc1ncn(-c2ccc(Nc3ncc(Cl)c(-c4cnn(C)c4)n3)cc2)n1	-16	0	72*	-1
Cc1onc(-c2ccccc2)c1C(=O)NC1=NCCS1	8	0	4	1
SMILES	MITF primary	FBW7 act	TEAD-YAP block	GPR151 ag
CN1CCc2cc(C(CNC(=O)Nc3cccc(Cl)c3)N(C)C)ccc21 (centres undefined)	-3	0	49*	-1
O=S(=O)(c1cccc(F)c1)N1CCN(c2ncnc3c2nnn3Cc2ccccc2)CC1	15	1	6	-1
Cc1nnc(NC(=O)c2cn(-c3ccccc3)nc2-c2ccccc2C)o1	.	.	.	1
O=C1Cc2cc3ccccc3cc2C2(CCN(Cc3cc(F)c(F)c(F)c3)CC2)N1	11	0	-14	3
CN1CCN(c2nc3c(c(=O)n(C)c(=O)n3C)n2CCc2ccccc2)CC1	11	1	7	0
Cn1cc(-c2ccc3cnc(Nc4ccc(-n5cnc(N6CCOCC6)n5)cc4)nc3n2)cn1	13	0	80*	0

Screening data: PubChem, The Scripps Research Institute Molecular Screening Center
